# Assay results published in the supplement of paper PMC8866396.
# ± gives the standard deviation of the averaged measurements.
# Tests used:
# IL-6-GFP PC-9GR = assay: cell viability (CCK-8 OD) relative to DMSO control (fraction of control); higher = more viable cells; settings: compound concentration: 10 uM; treatment time: 48 h
# How it was run: (§1)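 In 96-well plates, 3000 cells/well of PC-9 or PC-9GR lung cancer cells with lentiviral IL-6-GFP overexpression received each compound of a purchased 510-compound library at a final 10 μM for 48 h. Viability, measured by CCK-8 absorbance, is each well's optical density relative to the vehicle control well. Data come from two independent replicates.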
# IL-6-GFP PC-9 = assay: as above; settings: compound concentration: 10 uM; treatment time: 48 h
# How it was run: as §1
SMILES,cell viability (IL-6-GFP PC-9GR),cell viability (IL-6-GFP PC-9)
O=C1CCCC2C3CCC[N+]4([O-])CCCC(CN12)C34 (configuration not stated) [Oxymatrine],1.47 ± 0.16,1.33 ± 0.068
CCN(CC)CCNC(=O)c1c(C)[nH]c(/C=C2\C(=O)Nc3ccc(F)cc32)c1C.O=C(O)CC(O)C(=O)O [Sunitinib Malate],1.01 ± 0.063,0.453 ± 0.52
Cl.N=C1CCCN1Cc1[nH]c(=O)[nH]c(=O)c1Cl [Tipiracil hydrochloride],1.14 ± 0.35,1.25 ± 0.059
COc1cccc2c1C(=O)c1c(O)c3c(c(O)c1C2=O)CC(O)(C(=O)CO)CC3OC1CC(N)C(O)C(C)O1.Cl (configuration not stated) [Doxorubicin (Adriamycin) HCl],0.159 ± 0.12,0.136 ± 0.03
C=C(NC(=O)C(=C)NC(=O)c1csc(C2=NC3c4csc(n4)C4NC(=O)c5csc(n5)C(C(C)(O)C(C)O)NC(=O)C5CSC(=N5)/C(=C/C)NC(=O)C(C(C)O)NC(=O)c5csc(n5)C3(CC2)NC(=O)C(C)NC(=O)C(=C)NC(=O)C(C)NC(=O)C(C(C)CC)NC2C=Cc3c(C(C)O)cc(nc3C2O)C(=O)OC4C)n1)C(N)=O (configuration not stated) [Thiostrepton],0.184 ± 0.083,0.412 ± 0.15
Cc1ccc(C(C)C)cc1 [p-Cymene],0.822 ± 0.24,1.249 ± 0.011
CN1C(C(=O)Nc2ccccn2)=C(O)c2ccccc2S1(=O)=O [Piroxicam],1.21 ± 0.047,1.09 ± 0.12
CC(=O)OC1CCC2(C)C(CCC3(C)C2C(=O)C=C2C4C(C)C(C)CCC4(C)CCC23C)C1(C)C(=O)O (configuration not stated),0.941 ± 0.28,1.09 ± 0.16
CC(=O)OC(C)C(C)C(=O)OCC12C3CC4(C)C(=CCC5C6(C)CCC(OC7OC(C(=O)[O][Na])C(OC8OC(CO)C(O)C(O)C8O)C(O)C7OC7OCC(O)C(O)C7O)C(C)(CO)C6CCC54C)C1CC(C)(C)C(O3)C2O (configuration not stated) [Sodium Aescinate],0.632 ± 0.25,1 ± 0.18
CC1(C)OC2CC3C4CC(F)C5=CC(=O)C=CC5(C)C4(F)C(O)CC3(C)C2(C(=O)CO)O1 (configuration not stated) [Fluocinolone Acetonide],1.26 ± 0.091,1 ± 0.015
COc1ccc2c(c1)c(CC(=O)OCC(=O)O)c(C)n2C(=O)c1ccc(Cl)cc1 [Acemetacin],1.07 ± 0.14,0.954 ± 0.2
Nc1cccc2c1C(=O)N(C1CCC(=O)NC1=O)C2=O (configuration not stated) [Pomalidomide],1.5 ± 0.33,1.22 ± 0.12
CCC(C)(Oc1ccc(C2(c3ccc(OC(C)(CC)C(=O)O)cc3)CCCCC2)cc1)C(=O)O (configuration not stated) [Clinofibrate],1.17 ± 0.14,1.23 ± 0.42
Cc1nnc(C(=O)NC(C)(C)c2nc(C(=O)NCc3ccc(F)cc3)c([O-])c(=O)n2C)o1.[K+] [Raltegravir potassium],1.37 ± 0.48,1.12 ± 0.16
Nc1c(CC(=O)[O-])cccc1C(=O)c1ccc(Br)cc1.[Na+] [Bromfenac Sodium],0.923 ± 0.095,1 ± 0.14
COC1CC2CCC(C)C(O)(O2)C(=O)C(=O)N2CCCCC2C(=O)OC(C(C)CC2CCC(OCCO)C(OC)C2)CC(=O)C(C)/C=C(\C)C(O)C(OC)C(=O)C(C)CC(C)/C=C/C=C/C=C/1C (configuration not stated) [Everolimus (RAD001)],0.985 ± 0.068,0.66 ± 0.29
Cl.N=C1CCCN1Cc1[nH]c(=O)[nH]c(=O)c1Cl.O=c1[nH]c(=O)n(C2CC(O)C(CO)O2)cc1C(F)(F)F.O=c1[nH]c(=O)n(C2CC(O)C(CO)O2)cc1C(F)(F)F (configuration not stated),0.556 ± 0.067,0.812 ± 0.28
CC/C(=C(/CC)c1ccc(O)cc1)c1ccc(O)cc1 [Diethylstilbestrol],1.13 ± 0.038,1.18 ± 0.19
Cn1c(=O)cc(N2CCCC(N)C2)n(Cc2ccccc2C#N)c1=O (configuration not stated) [Alogliptin(SYK-322)benzoate],0.986 ± 0.057,1.05 ± 0.088

SMILES,cell viability (IL-6-GFP PC-9GR),cell viability (IL-6-GFP PC-9)
COc1ccnc(CS(=O)c2nc3ccc(-n4cccc4)cc3[nH]2)c1C (configuration not stated) [Ilaprazole],1.17 ± 0.38,1.29 ± 0.23
CN(C)CCC(c1ccc(Br)cc1)c1ccccn1.O=C(O)/C=C\C(=O)O (configuration not stated) [Brompheniramine hydrogen maleate],1.17 ± 0.23,1.09 ± 0.15
Cl.NC1=NCC2c3ccccc3Cc3ccccc3N12 (configuration not stated) [Epinastine HCl],0.9943 ± 0.0026,1.22 ± 0.014
CCCCOC(=O)c1ccccc1Nc1cccc(C(F)(F)F)c1 [Ufenamate],0.8299 ± 0.0043,0.992 ± 0.24
CC(OCC1(c2ccccc2)CCC2(CCC(=O)N2)CN1)c1cc(C(F)(F)F)cc(C(F)(F)F)c1 (configuration not stated) [Rolapitant],0.76 ± 0.035,0.853 ± 0.26
CC12CCC(=O)C=C1CCC1C2C(O)CC2(C)C1CCC2(O)C(=O)CO (configuration not stated) [Hydrocortisone],1.41 ± 0.42,0.995 ± 0.24
CC1CC2C3CCC4=CC(=O)C=CC4(C)C3(F)C(O)CC2(C)C1(O)C(=O)CO (configuration not stated) [Betamethasone],1.24 ± 0.11,1.29 ± 0.29
CCC1=CC2CN(C1)Cc1c([nH]c3ccccc13)C(C(=O)OC)(c1cc3c(cc1OC)N(C)C1C(O)(C(=O)OC)C(OC(C)=O)C4(CC)C=CCN5CCC31C54)C2.O=C(O)C(O)C(O)C(=O)O.O=C(O)C(O)C(O)C(=O)O (configuration not stated) [Vinorelbine Tartrate],0.559 ± 0.13,0.566 ± 0.081
Cc1ccc(=O)n(-c2ccccc2)c1 [Pirfenidone],1.24 ± 0.21,1.07 ± 0.31
COc1cc2c3cc1Oc1c(OC)c(OC)cc4c1C(Cc1ccc(O)c(c1)Oc1ccc(cc1)CC3N(C)CC2)N(C)CC4 (configuration not stated) [Berbamine],0.891 ± 0.25,1.08 ± 0.14
CCCCCCNC(=O)n1cc(F)c(=O)[nH]c1=O [Carmofur],0.934 ± 0.022,0.906 ± 0.14
CN(C)CCCOc1nn(Cc2ccccc2)c2ccccc12.Cl [Benzydamine HCl],0.996 ± 0.23,0.549 ± 0.52
COc1ccc2c(c1)nc(S(=O)Cc1ncc(C)c(OC)c1C)[n]2[Na] (configuration not stated) [Esomeprazole sodium],1.26 ± 0.2,0.939 ± 0.16
Cc1c(N)c(=O)n(-c2ccccc2)n1C [4-Aminoantipyrine],0.98 ± 0.13,1.212 ± 0.0049
Cl.Nc1ccn(C2OC(CO)C(O)C2(F)F)c(=O)n1 (configuration not stated) [Gemcitabine HCl],0.596 ± 0.012,0.566 ± 0.046
Cc1nccn1CC1CCc2c(c3ccccc3n2C)C1=O.Cl (configuration not stated) [Ondansetron HCl],1.24 ± 0.19,1.18 ± 0.093
Nc1nc(F)nc2c1ncn2C1OC(COP(=O)(O)O)C(O)C1O (configuration not stated) [Fludarabine Phosphate],0.174 ± 0.083,0.206 ± 0.052
CNC(=O)c1ccc(N2C(=S)N(c3ccc(C#N)c(C(F)(F)F)c3)C(=O)C2(C)C)cc1F [Enzalutamide (MDV3100)],1.04 ± 0.077,0.808 ± 0.099
CNC(=O)c1cc(Oc2ccc(NC(=O)Nc3ccc(Cl)c(C(F)(F)F)c3)c(F)c2)ccn1 [Regorafenib (BAY 73-4506)],0.833 ± 0.029,0.476 ± 0.11

SMILES,cell viability (IL-6-GFP PC-9GR),cell viability (IL-6-GFP PC-9)
CC(=O)Nc1ccc(OC(=O)c2ccccc2OC(C)=O)cc1 [Benorylate],1.54 ± 0.41,1.13 ± 0.046
COc1cc(C2Oc3ccc(C4Oc5cc(O)cc(O)c5C(=O)C4O)cc3OC2CO)ccc1O (configuration not stated) [Silymarin],1.53 ± 0.29,1.21 ± 0.17
"O=C(c1ccc(F)c(F)c1Nc1ccc(I)cc1F)N1CC(O)(C2CCCCN2)C1 (configuration not stated) [Cobimetinib (GDC-0973, RG7420)]",0.7146 ± 0.0029,0.115 ± 0.15
COC(c1ccccc1)(c1ccccc1)C(Oc1nc(C)cc(C)n1)C(=O)O (configuration not stated) [Ambrisentan],1.22 ± 0.077,1.25 ± 0.37
CCCCOc1ccc(C(=O)CCN2CCCCC2)cc1.Cl [Dyclonine HCl],1.34 ± 0.43,1.12 ± 0.076
NC1CN(c2c(F)cc3c(=O)c(C(=O)O)cn(C4CC4F)c3c2Cl)CC12CC2.NC1CN(c2c(F)cc3c(=O)c(C(=O)O)cn(C4CC4F)c3c2Cl)CC12CC2.O.O.O (configuration not stated) [Sitafloxacin Hydrate],1.11 ± 0.072,1.01 ± 0.042
COc1ccc(-c2cc(=S)ss2)cc1 [Anethole trithione],0.868 ± 0.15,1.17 ± 0.031
CS(=O)(=O)O.N#CC1(c2ccc(NC(=O)c3cccnc3NCc3ccncc3)cc2)CCCC1,1.32 ± 0.072,0.887 ± 0.084
CC(C(=O)[O-])c1cccc(Oc2ccccc2)c1.CC(C(=O)[O-])c1cccc(Oc2ccccc2)c1.[Ca+2] (configuration not stated) [Fenoprofen Calcium],1.26 ± 0.064,0.938 ± 0.013
CS(=O)(=O)O.Cc1ccc(NC(=O)c2ccc(CN3CCN(C)CC3)cc2)cc1Nc1nccc(-c2cccnc2)n1 [Imatinib Mesylate (STI571)],1.26 ± 0.07,1.1 ± 0.1
CNCC(O)c1ccc(O)c(O)c1.O=C(O)C(O)C(O)C(=O)O (configuration not stated) [Epinephrine bitartrate],1.17 ± 0.15,1.2 ± 0.022
CC(=O)OCC(=O)C1(O)CCC2C3CCC4=CC(=O)CCC4(C)C3C(=O)CC21C (configuration not stated) [Cortisone acetate],1.29 ± 0.26,1.12 ± 0.1
CCC1(O)C(=O)OCc2c1cc1n(c2=O)Cc2cc3c(CN(C)C)c(O)ccc3nc2-1 (configuration not stated) [Topotecan],0.333 ± 0.19,0.3428 ± 0.0013
CCN(CC)CCNC(=O)c1c(C)[nH]c(/C=C2\C(=O)Nc3ccc(F)cc32)c1C [Sunitinib],0.573 ± 0.2,0.911 ± 0.27
Cn1c(=O)cc(N2CCCC(N)C2)n(Cc2cc(F)ccc2C#N)c1=O (configuration not stated) [Trelagliptin],1.09 ± 0.15,1.33 ± 0.49
"COc1ccc2cc1Oc1ccc(cc1)CC1c3cc(c(OC)cc3CCN1C)Oc1c(O)c(OC)cc3c1C(C2)N(C)CC3 (single isomer, unassigned; (+)) [(+)-Fangchinoline]",0.731 ± 0.36,0.678 ± 0.23
COc1ccc2cc(C(C)C(=O)O)ccc2c1 (configuration not stated) [Naproxen],1.5 ± 0.37,1.08 ± 0.16
Cn1cc(C2=C(c3cccc(N)c3)C(=O)NC2=O)c2ccccc21,0.303 ± 0.31,0.677 ± 0.15
